# An excerpt weighted towards active compounds, which were near 1.8% of everything screened.
# TLR4 MyD88 comp: blocks binding of human TLR4 to MyD88; O00206+Q99836; HeLa CL3-4 TLR4/MyD88 BLA complementation, FRET ratio; inhibition, % at 8.4 µM; 0.18% of 200,000 active; in the data active means inhibition above about 25%;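 further: 0% = vehicle and 100% = reference inhibitor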
# Mcl1 Bid PPI: Mcl-1/Bid interaction inhibition | Q07820 | TR-FRET Mcl-1/Bid-Dy647 peptide binding, 1536-well | inhibition, % at 21.7 µM | 0.97% of 220,000 active | AID 1021;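 active means compounds that cut the binding signal by more than half at the single screening dose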;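 further: His-tagged Mcl-1 with europium anti-His antibody binding Bid BH3 peptide; 0% = Mcl-1 plus peptide wells and 100% = peptide-only wells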
# TLR9-MyD88 inh: TLR9-MyD88 interaction inhibition | AID 504734 | inhibition, % at 4.98 µM | 0.21% of 340,000 active | CHO BLA complementation TLR9-MyD88, CCF4 FRET ratio;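 active means inhibition above the mean over all tested compounds plus 3 SD, cut at about 21% in these data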;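 further: 0% = DMSO only wells and 100% = clavulanate BLA inhibitor control wells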
# Bim-Mcl-1: disrupts Bim peptide binding to human Mcl-1 | Bead-based flow cytometry, Bim peptide-Mcl-1 binding | Q07820 | AID 1009 | 0.1% of 190,000 active | inhibition, % at 10 µM; in the data active means inhibition above about 40%;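 further: 0% = no compound tracer wells and 100% = peptide blocker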
# Mcl1 Noxa PPI: disrupts binding of human Mcl-1 to Noxa peptide. inhibition, % at 21.7 µM. TR-FRET Mcl-1/Noxa peptide binding, 2 h. 1.5% of 220,000 active. AID 1022. Q07820;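 active means compounds that cut the protein-peptide binding signal by more than 50% relative to plate controls in a single-dose test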;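 further: His-tagged Mcl-1 with rhodamine Noxa BH3 peptide and terbium anti-His antibody; 0% = Mcl-1 plus Noxa peptide wells and 100% = peptide-only wells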
# NOD2 RIPK2 PPI: blocks binding of human NOD2 to RIPK2; CHO BLA complementation NOD2-RIPK2, CCF4 ratio; inhibition, % at 4.98 µM; 0.38% of 360,000 active; in the data active means inhibition above about 21%;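 further: 0% = vehicle only and 100% = reference blocker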
# Target sequence (O43353 whole entry, looked up): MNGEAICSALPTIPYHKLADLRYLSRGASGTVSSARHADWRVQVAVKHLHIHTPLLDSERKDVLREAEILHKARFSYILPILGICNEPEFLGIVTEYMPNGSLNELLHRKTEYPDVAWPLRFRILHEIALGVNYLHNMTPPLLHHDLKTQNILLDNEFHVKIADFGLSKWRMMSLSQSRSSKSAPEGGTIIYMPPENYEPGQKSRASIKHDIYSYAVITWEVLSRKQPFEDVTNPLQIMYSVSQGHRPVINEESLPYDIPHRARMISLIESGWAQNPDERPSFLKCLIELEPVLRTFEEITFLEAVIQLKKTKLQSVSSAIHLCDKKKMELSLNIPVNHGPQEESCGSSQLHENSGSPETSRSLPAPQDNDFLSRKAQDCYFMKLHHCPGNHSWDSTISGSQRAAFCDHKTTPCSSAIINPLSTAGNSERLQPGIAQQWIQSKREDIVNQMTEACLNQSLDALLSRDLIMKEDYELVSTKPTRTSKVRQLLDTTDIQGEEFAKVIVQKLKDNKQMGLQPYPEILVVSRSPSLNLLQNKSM
# NOD2-RIPK2 conf: confirmation of human NOD2-RIPK2 interaction inhibitors; shares compounds with NOD2 RIPK2 PPI; CHO cells, NOD2-RIPK2 BLA complementation, CCF4 FRET; inhibition, % at 4.98 µM; AID 624370; 70% of 1,200 active;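 active means mean inhibition across replicates above a set limit taken from the earlier primary screen, cut at about 21% in these data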;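 further: 0% = DMSO-only wells and the high end = clavulanate BLA-blocked wells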
# BLA counter: NOD2-RIPK2 counterscreen BLA reporter activity; shares compounds with NOD2 RIPK2 PPI; CHO BLA reporter, CCF4 FRET ratio; inhibition, % at 4.98 µM; 57% of 1,200 active;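 active means mean inhibition above the low-control mean inhibition plus three low-control SD, cut at about 11% in these data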;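 further: 0% = DMSO only wells and 100% = clavulanate high control wells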
# Starred values were filed as active, the others as inactive; . = no result given.
SMILES,TLR4 MyD88 comp,Mcl1 Bid PPI,TLR9-MyD88 inh,Bim-Mcl-1,Mcl1 Noxa PPI,NOD2 RIPK2 PPI,NOD2-RIPK2 conf,BLA counter
COc1ccc2cc(-c3ccccc3)c(=O)oc2c1,.,.,-3.7,.,.,-7.6,.,.
COc1ccc(CNC(=O)CC2C[C@H](C(=O)N3CCOCC3)[C@@]3(CCC4CCCC4)c4[nH]c5ccccc5c4CCN3C2=O)cc1OC (stereo partly drawn),.,.,-1.3,.,.,-3.7,.,.
Cc1c([N+](=O)[O-])oc2c1C(=O)NCCC2,.,.,2.1,.,.,1.9,.,.
CC1OC2CC(=O)OC2C2=C1C(=O)c1c(O)cccc1C2=O (stereo not drawn),.,.,.,.,.,70.2*,77.2*,-14.2
O=C(COc1cc(O)c2c(=O)c3ccccc3oc2c1)OCc1ccccc1,.,6.4,-6.3,.,16.2,-11.0,.,.
Cc1cccc(CS(=O)(=O)c2ncc(Cl)c(C(=O)NCc3ccccc3)n2)c1,.,.,2.0,.,.,56.9*,69.0*,14.9*
Cc1ccc(S(=O)(=O)N2CCCC2)cc1C(=O)NCCOc1ccccc1,.,.,-3.8,.,.,-7.0,.,.
O=[N+]([O-])/C=C\c1ccc(N2CCOCC2)cc1,.,.,5.3,.,.,44.8*,43.0*,-4.8
COc1ccc(OCCN2CCC(C(=O)NC(c3ccc(C)cc3)c3ccccn3)CC2)cc1 (stereo not drawn),.,.,.,.,.,21.3*,-4.5,-0.1
O=c1[nH]c2cc3ccccc3cc2nc1-c1nnnn1Cc1ccccc1,.,.,.,.,.,-1.5,.,.
O=C1/C(=C/c2ccccc2)CN(C(=O)CCN2CCOCC2)C/C1=C\c1ccccc1,.,.,7.3,.,.,27.5*,30.6*,2.0
COc1ccc(C(C(=O)NC(C)(C)C)n2c(=O)c(-c3ccccc3)nc3ccccc32)cc1 (stereo not drawn),.,.,.,.,.,-3.1,.,.
CC(C)(C)NC(=O)C(c1ccc(C(F)(F)F)cc1)n1c(=O)c(-c2cc3ccccc3[nH]2)nc2ccccc21 (stereo not drawn),.,.,.,.,.,45.4*,41.4*,66.0*
COCCN(C(=O)c1csnn1)C(C(=O)NC1CCCCC1)c1ccccc1F (stereo not drawn),.,.,-10.1,.,.,-2.0,.,.
Cc1cc(C)c(S(=O)(=O)c2cccc(Cl)c2)c(=O)[nH]1,.,.,-4.3,.,.,3.5,.,.
O=[N+]([O-])c1ccc(NN=Cc2ccc(O)cc2O)nc1,.,.,5.0,.,.,21.9*,8.5,15.3*
NC(=S)N/N=C1/CCSc2ccc3ccccc3c21,0.2,-64.5,3.4,2.0,13.7,23.5*,0.6,-2.2
CC1=NNC(=O)/C1=C\c1cn(-c2ccccc2)nc1-c1ccccc1,6.8,-8.4,3.0,-8.0,4.5,54.4*,60.3*,5.3
CN1CCN(C(=O)C23CC4CC(C2)CC(c2ccccc2)(C4)C3)CC1,-15.0,0.8,1.3,0.0,9.9,-2.5,.,.
CC(/C=C/c1ccc(N(C)C)cc1)=N/N=C1/NC(=O)CC(C(=O)Nc2ccc(Cl)cc2)S1 (stereo not drawn),6.8,-57.4,14.4,-2.0,-62.2,24.0*,18.6,32.0*
COc1ccc(C(=O)N/N=C/c2sc3ccccc3c2O)cc1,-0.8,-93.6,9.6,2.0,-33.3,21.8*,10.0,10.2
O=C1CC[C@@H](C(=O)O)N1,.,.,3.3,.,.,-6.0,.,.
CCN(CC)c1ccc(C=C(c2nnnn2-c2ccccc2)c2nnnn2-c2ccccc2)cc1,1.9,-42.7,3.2,-1.0,-6.7,26.9*,30.3*,30.0*
CCCCNC(=S)NNc1c(Cl)cc(Cl)cc1Cl,-2.3,-27.9,6.9,-2.0,3.9,-12.6,.,.
CN(C)c1ccc(/C=C(\C#N)C(=O)c2ccccc2)cc1,.,-59.8,10.9,.,21.4,-0.8,.,.
SMILES,TLR4 MyD88 comp,Mcl1 Bid PPI,TLR9-MyD88 inh,Bim-Mcl-1,Mcl1 Noxa PPI,NOD2 RIPK2 PPI,NOD2-RIPK2 conf,BLA counter
CCOC(=O)CC(S(=O)(=O)c1ccccc1)S(=O)(=O)c1ccccc1,.,.,2.1,.,.,52.3*,14.3,9.8
CC(C)(C)NC(=O)C(c1ccccc1)n1c(=O)c(-c2cc3ccccc3[nH]2)nc2ccccc21 (stereo not drawn),.,.,.,.,.,42.8*,40.1*,64.5*
CCOc1ccc(N2C(=O)/C(=C\c3ccc(OC)c(O)c3)S(=O)(=O)C2c2cccc([N+](=O)[O-])c2)cc1 (stereo not drawn),-11.1,-15.4,2.8,2.0,-11.9,-1.1,.,.
CNc1c2cccc(C)c2nc2c(C(=O)NCCN(C)C)cccc12,.,.,6.7,.,.,40.8*,58.0*,28.6*
COc1cc(CC(=O)NCC(C)(C)N2CCOCC2)cc(OC)c1OC,.,.,-4.4,.,.,38.4*,-1.5,-0.8
O=C(Nc1ccc2nc(-c3ccccc3)[nH]c2c1)c1cccs1,9.2,-24.7,-3.5,7.0,18.1,-4.6,.,.
O=C(Cc1cccc(C(F)(F)F)c1)Nc1cc(S(=O)(=O)N2CCOCC2)ccc1N1CCCC1,.,.,1.9,.,.,0.8,.,.
O=C(NC1CCCCC1)C(C1CC1)n1c(=O)c(-c2cc3ccccc3[nH]2)nc2ccccc21 (stereo not drawn),.,.,.,.,.,44.0*,38.3*,63.7*
COc1ccc2c(c1)C(C)=CC(C)(C)N2S(=O)(=O)c1ccc(NC(C)=O)cc1,.,.,-5.5,.,.,25.9*,14.1,-4.0
CCc1ccccc1NC(=O)CNC(=O)CSC(=S)N1CCCC1,.,.,-3.0,.,.,12.2,.,.
Cc1nc2c(=O)n(C)c(=O)n(C)c2nc1Cl,20.6,2.3,17.1,-1.0,17.9,23.9*,30.1*,-8.2
Cc1cc(NC(=O)CCN2C(=O)/C(=C/c3ccccc3Cl)SC2=S)no1,-13.4,8.9,0.3,-6.0,10.9,33.9*,-10.5,-1.6
Cc1ccc(NC(=O)c2ccccc2)cc1,8.7,-7.9,0.7,-2.0,0.8,3.7,.,.
CCOC(=O)Cc1csc(N/N=C/c2ccc(C(F)(F)F)cc2)n1,5.9,4.7,4.8,-1.0,-4.7,2.1,.,.
Cc1ccc(CC(NC(=O)c2ccccc2)C(=O)NC(CC(C)C)C(=O)O)cc1 (stereo not drawn),11.2,-24.8,10.6,0.0,0.7,58.8*,-2.0,1.3
Cc1ccc2cc(CN(CCO)Cc3nnnn3Cc3ccc(F)cc3)c(=O)[nH]c2c1,-1.5,2.8,-5.7,0.0,-20.9,0.3,.,.
CC(C)(C)NC(=O)C(c1ccc(-c2ccccc2)cc1)n1c(=O)c(-c2cc3ccccc3[nH]2)nc2ccccc21 (stereo not drawn),.,.,.,.,.,40.1*,34.2*,63.1*
COCCCNC(=O)c1cccn2c(=O)c3cc4ccccc4cc3nc12,-3.5,7.1,-0.8,-5.0,19.6,-0.5,.,.
Cc1cccc(C)c1NC(=O)c1nc(S(=O)(=O)Cc2ccccc2)ncc1Cl,.,.,8.4,.,.,54.8*,47.9*,5.1

# Screens deposited in PubChem BioAssay by several laboratories.
